{
  "source": "the supplement of paper PMC8728848",
  "binders": {"B1": {"name": "LF82 (Escherichia coli) (protein)", "chain": "ADWGPCRTASGDPFIFVTSFTKNIQNPTDNVTGQTYPDFYQWALGDKYSGVCECPSPNPTEARPTLYKTESTLAAGHNSTYFKITNNLEVSTRVYIANVGNVQVPFINKSNSQPGRECDQPTFGWTTGSKGQLSLYIAKPFVGEQNIPQTIIVSVFGTKKENVYSSVPISQVLLSGKVTVTQGCELAAGTSLDIDFGEYQAHDFKGRTGQPPQNVQKIQKELTFNCTNISDGVHIYLSLEGTPNAAYPSAISLGNADVGAVIEDGKGNILKPNDSNSLLEMNPGSLYEYVKRKVTTTITAYPVSTTGKLPAAGDYSGVATMHVELDGGGGGGGGGGATTDLGAKGTLKFSLKISQGHHHHHH"}},
  "assay_in_all_cases": "glycan array binding signal (z-score within array); higher = stronger binding",
  "details_in_all_cases": "glycan notation: IUPAC condensed, linker removed",
  "key": {"[1]": {"target": "GlcNAc(b1-3)Gal(b1-4)GlcNAc(b1-2)Man(a1-3)[GlcNAc(b1-3)Gal(b1-4)GlcNAc(b1-2)Man(a1-6)]Man(b1-4)GlcNAc(b1-4)GlcNAc", "summary_of_the_method": "(§1)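 Negative Z-scores can be read as non-binding. The Z-score is calculated within each array and then averaged across arrays of one protein sequence at different concentrations or buffers and across linkers. Arrays, 3228 in all, were curated from the Consortium for Functional Glycomics database and kept only where the protein sequence was available.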"}, "[2]": {"target": "GlcNAc(b1-3)Gal(b1-4)GlcNAc(b1-3)Gal(b1-4)GlcNAc(b1-2)Man(a1-3)[GlcNAc(b1-3)Gal(b1-4)GlcNAc(b1-3)Gal(b1-4)GlcNAc(b1-2)Man(a1-6)]Man(b1-4)GlcNAc(b1-4)GlcNAc", "summary_of_the_method": "as §1"}, "[3]": {"target": "GlcNAc(b1-3)Gal(b1-4)GlcNAc(b1-6)[Gal(b1-3)]GalNAc", "summary_of_the_method": "as §1"}, "[4]": {"target": "GlcNAc(b1-3)Gal(b1-4)GlcNAc(b1-6)[GlcNAc(b1-3)Gal(b1-3)]GalNAc", "summary_of_the_method": "as §1"}, "GlcNAc(b1-3)Man": {"target": "GlcNAc(b1-3)Man", "summary_of_the_method": "as §1"}, "[5]": {"target": "GlcNAc(b1-4)GlcNAc(b1-4)GlcNAc(b1-4)GlcNAc(b1-4)GlcNAc(b1-4)GlcNAc", "summary_of_the_method": "as §1"}, "[6]": {"target": "GlcNAc6S(b1-3)Gal(b1-4)GlcNAc", "summary_of_the_method": "as §1"}, "[7]": {"target": "Man(a1-2)Man(a1-6)[Man(a1-3)]Man(a1-6)[Man(a1-2)Man(a1-2)Man(a1-3)]Man(b1-4)GlcNAc(b1-4)GlcNAc", "summary_of_the_method": "as §1"}, "Man(b1-4)GlcNAc": {"target": "Man(b1-4)GlcNAc", "summary_of_the_method": "as §1"}, "Neu5Ac(a2-3)Gal": {"target": "Neu5Ac(a2-3)Gal", "summary_of_the_method": "as §1"}, "[8]": {"target": "Neu5Ac(a2-3)Gal(b1-3)GalNAc6S", "summary_of_the_method": "as §1"}, "[9]": {"target": "Neu5Ac(a2-3)Gal(b1-3)GlcNAc(b1-2)[Neu5Ac(a2-3)Gal(b1-3)GlcNAc(b1-4)]Man(a1-6)[Neu5Ac(a2-3)Gal(b1-3)GlcNAc(b1-2)Man(a1-3)]Man(b1-4)GlcNAc(b1-4)GlcNAc", "summary_of_the_method": "as §1"}, "[10]": {"target": "Neu5Ac(a2-3)Gal(b1-3)GlcNAc(b1-3)Gal(b1-3)GlcNAc", "summary_of_the_method": "as §1"}, "[11]": {"target": "Neu5Ac(a2-3)Gal(b1-3)GlcNAc(b1-6)GalNAc", "summary_of_the_method": "as §1"}, "[12]": {"target": "Neu5Ac(a2-3)Gal(b1-3)[Fuc(a1-4)]GlcNAc(b1-3)Gal(b1-4)[Fuc(a1-3)]GlcNAc", "summary_of_the_method": "as §1"}, "Neu5Ac(a2-3)Gal(b1-4)Glc": {"target": "Neu5Ac(a2-3)Gal(b1-4)Glc", "summary_of_the_method": "as §1"}, "[13]": {"target": "Neu5Ac(a2-3)Gal(b1-4)GlcNAc(b1-2)[Neu5Ac(a2-3)Gal(b1-4)GlcNAc(b1-4)]Man(a1-3)[GlcNAc(b1-4)][Neu5Ac(a2-3)Gal(b1-4)GlcNAc(b1-4)Man(a1-6)]Man(b1-4)GlcNAc(b1-4)GlcNAc", "summary_of_the_method": "as §1"}, "[14]": {"target": "Neu5Ac(a2-3)Gal(b1-4)GlcNAc(b1-6)[Neu5Ac(a2-3)Gal(b1-3)]GalNAc", "summary_of_the_method": "as §1"}, "[15]": {"target": "Neu5Ac(a2-3)Gal(b1-4)[Fuc(a1-3)]GlcNAc(b1-3)Gal(b1-4)GlcNAc", "summary_of_the_method": "as §1"}, "[16]": {"target": "Neu5Ac(a2-3)Gal(b1-4)[Fuc(a1-3)]GlcNAc(b1-3)Gal(b1-4)[Fuc(a1-3)]GlcNAc(b1-3)Gal(b1-4)[Fuc(a1-3)]GlcNAc", "summary_of_the_method": "as §1"}, "[17]": {"target": "Neu5Ac(a2-3)Gal(b1-4)[Fuc(a1-3)]GlcNAc(b1-3)GalNAc", "summary_of_the_method": "as §1"}, "[18]": {"target": "Neu5Ac(a2-6)Gal(b1-3)GlcNAc(b1-3)[Gal(b1-4)GlcNAc(b1-6)]Gal(b1-4)Glc", "summary_of_the_method": "as §1"}, "[19]": {"target": "Neu5Ac(a2-6)Gal(b1-4)GlcNAc(b1-2)Man(a1-6)[Gal(b1-4)GlcNAc(b1-2)Man(a1-3)]Man(b1-4)GlcNAc(b1-4)GlcNAc", "summary_of_the_method": "as §1"}, "[20]": {"target": "Neu5Ac(a2-6)Gal(b1-4)GlcNAc(b1-3)Gal(b1-4)GlcNAc(b1-3)Gal(b1-4)GlcNAc", "summary_of_the_method": "as §1"}, "[21]": {"target": "Neu5Ac(a2-6)Gal(b1-4)GlcNAc(b1-3)Gal(b1-4)[Fuc(a1-3)]GlcNAc(b1-3)Gal(b1-4)[Fuc(a1-3)]GlcNAc", "summary_of_the_method": "as §1"}, "[22]": {"target": "Neu5Ac(a2-8)Neu5Ac(a2-8)Neu5Ac(a2-3)[GalNAc(b1-4)]Gal(b1-4)Glc", "summary_of_the_method": "as §1"}, "[23]": {"target": "Neu5Ac(a2-8)Neu5Ac(a2-8)Neu5Ac(a2-8)Neu5Ac(a2-3)[GalNAc(b1-4)]Gal(b1-4)Glc", "summary_of_the_method": "as §1"}, "[24]": {"target": "Neu5Ac(a2-8)Neu5Gc(a2-3)Gal(b1-4)GlcNAc", "summary_of_the_method": "as §1"}, "[25]": {"target": "Neu5Gc(a2-3)Gal(b1-3)GlcNAc", "summary_of_the_method": "as §1"}},
  "note": "This excerpt belongs to a sample that is enriched for the strongest signals.",
  "data": [
    {"binder": "B1", "values": [
      {"measurement": "glycan array binding signal (z-score)", "setting": "[1]", "value": -0.713},
      {"measurement": "glycan array binding signal (z-score)", "setting": "[2]", "value": 1.79},
      {"measurement": "glycan array binding signal (z-score)", "setting": "[3]", "value": -0.509},
      {"measurement": "glycan array binding signal (z-score)", "setting": "[4]", "value": 0.416},
      {"measurement": "glycan array binding signal (z-score)", "setting": "GlcNAc(b1-3)Man", "value": 0.644},
      {"measurement": "glycan array binding signal (z-score)", "setting": "[5]", "value": -1.17},
      {"measurement": "glycan array binding signal (z-score)", "setting": "[6]", "value": -0.173},
      {"measurement": "glycan array binding signal (z-score)", "setting": "[7]", "value": 0.244},
      {"measurement": "glycan array binding signal (z-score)", "setting": "Man(b1-4)GlcNAc", "value": 0.456},
      {"measurement": "glycan array binding signal (z-score)", "setting": "Neu5Ac(a2-3)Gal", "value": 0.191},
      {"measurement": "glycan array binding signal (z-score)", "setting": "[8]", "value": 0.435},
      {"measurement": "glycan array binding signal (z-score)", "setting": "[9]", "value": 4.88},
      {"measurement": "glycan array binding signal (z-score)", "setting": "[10]", "value": -0.469},
      {"measurement": "glycan array binding signal (z-score)", "setting": "[11]", "value": -0.373},
      {"measurement": "glycan array binding signal (z-score)", "setting": "[12]", "value": -0.501},
      {"measurement": "glycan array binding signal (z-score)", "setting": "Neu5Ac(a2-3)Gal(b1-4)Glc", "value": 0.503},
      {"measurement": "glycan array binding signal (z-score)", "setting": "[13]", "value": 2.08},
      {"measurement": "glycan array binding signal (z-score)", "setting": "[14]", "value": -0.112},
      {"measurement": "glycan array binding signal (z-score)", "setting": "[15]", "value": 0.281},
      {"measurement": "glycan array binding signal (z-score)", "setting": "[16]", "value": 0.12},
      {"measurement": "glycan array binding signal (z-score)", "setting": "[17]", "value": 0.56},
      {"measurement": "glycan array binding signal (z-score)", "setting": "[18]", "value": 2.17},
      {"measurement": "glycan array binding signal (z-score)", "setting": "[19]", "value": 0.283},
      {"measurement": "glycan array binding signal (z-score)", "setting": "[20]", "value": 0.668},
      {"measurement": "glycan array binding signal (z-score)", "setting": "[21]", "value": 0.159},
      {"measurement": "glycan array binding signal (z-score)", "setting": "[22]", "value": -0.553},
      {"measurement": "glycan array binding signal (z-score)", "setting": "[23]", "value": 2.59},
      {"measurement": "glycan array binding signal (z-score)", "setting": "[24]", "value": -0.211},
      {"measurement": "glycan array binding signal (z-score)", "setting": "[25]", "value": 3.85}
    ]}
  ]
}
